# Test results: PubChem BioAssay AID1851 (National Center for Advancing Translational Sciences (NCATS), 2009)
# “And” between values parts separate entries of the source, which are not always exact repeats. Identical values can stand only once. Out of some 16,000 compounds screened, about 2,600 (16%) were called active. About 20% were inconclusive and are not listed. Not all results are given here. A number with no mark means an inactive call. Calls come from the whole dose curve; as a rule, active = well fitted curve in the direction sought with a large enough effect; inconclusive = small, poorly fitted or top-dose-only effect, or effect the other way; inactive = no such curve, though single readings can be large or run the other way.
# Target: Cytochrome P450 2D6 (Homo sapiens) (UniProt P10635)
# Sequence (P10635 whole entry, looked up): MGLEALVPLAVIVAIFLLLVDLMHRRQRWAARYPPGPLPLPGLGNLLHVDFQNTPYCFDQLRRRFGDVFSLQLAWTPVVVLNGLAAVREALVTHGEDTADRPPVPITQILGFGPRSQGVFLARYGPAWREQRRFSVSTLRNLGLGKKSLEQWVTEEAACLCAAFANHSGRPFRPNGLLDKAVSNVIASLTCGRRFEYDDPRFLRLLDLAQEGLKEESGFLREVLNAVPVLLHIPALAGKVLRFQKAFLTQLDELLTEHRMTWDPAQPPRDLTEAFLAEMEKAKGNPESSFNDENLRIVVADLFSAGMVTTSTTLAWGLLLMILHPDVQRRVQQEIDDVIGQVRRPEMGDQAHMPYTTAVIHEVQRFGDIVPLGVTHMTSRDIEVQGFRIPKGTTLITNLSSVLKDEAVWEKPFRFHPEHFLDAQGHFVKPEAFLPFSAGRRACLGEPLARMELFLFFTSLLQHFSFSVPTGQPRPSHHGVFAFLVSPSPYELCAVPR
# Experiment: Cytochrome panel assay with activity outcomes
# Settings: recombinant CYP, pro-luciferin dealkylation, luminescence, p450-cyp2d6; series mostly up to 57.1 µM; activity, negative = inhibition: at the top concentration
# % is set by controls: 0 for no effect and ±100 for the full control effect.
Compound,"activity, negative = inhibition",AC50
O=C(NCCNc1ccc([N+](=O)[O-])cc1)c1ccccc1Br,,11.2 µM (active)
O=C(NCCN1CCCCC1)c1ccc(I)cc1,,10 µM (active)
COc1ccc(-c2nc3cnc(N(C)C)nc3n(C[C@H]3CCCO3)c2=O)cc1,3.77%,
COc1ccc(OC)c(C(=O)CN2C(=O)NC(C)(c3ccccc3)C2=O)c1 (centres undefined),3.09%,
Cn1cc(-c2nc3cncnc3n(CCN)c2=O)c2ccccc21,-6.64%,
COc1ccccc1CN1CCCC2(CCN(C(=O)c3ccncc3)CC2)C1,,3.16 µM (active)
CCOC(=O)c1sc(NC(=O)CCCCCN2C(=O)c3cccc4cccc(c34)C2=O)nc1C,-17.5%,
O=C(NNS(=O)(=O)c1ccc(Cl)cc1)NC1CCCCC1,-0.568%,
O=C1C2Sc3[nH]c(=O)sc3C(c3ccccc3)C2C(=O)N1c1ccccc1 (centres undefined),-14.8%,
CCNc1ncc2nc(-c3cn(C)c4ccccc34)c(=O)n(Cc3cccs3)c2n1,-17.1%,
CCN1C(=O)[C@H]2[C@@H]3[C@H](O)[C@H](O)CC(=O)[C@H]3CC[C@H]2C1=O,1.18% [at 11.4 µM] and 0.815% [at 11.4 µM],
CC(C)(C)C(=O)[C@H]([C@@H](c1ccccc1)N1CCOCC1)N1CCOCC1,6.76% [at 11.4 µM],
CN1CCN(c2ncc3ncc(=O)n(CCC#N)c3n2)CC1,1.57%,
CCN(CC)c1ccc(NC(=O)c2cccc(F)c2)c(C)c1,-21.3%,
Cc1cccc(CNc2nc(-c3ccoc3)nc3ccccc23)c1,,10 µM (active)
O=S1(=O)C=C(Oc2ccc3ccccc3c2)c2ccccc21,-3.65%,
CN(C)Cc1ccccc1-c1cncnc1NCc1cccs1,,12.6 µM (active)
CC(C)(C)C(=O)Nc1cccc(-c2nc3ccccc3c(=O)o2)c1,-27.2%,
CCCSc1cc(N2CCCC2)nc(-c2ccccc2)n1,-6.04%,
Cc1cccc(CNc2ccnc(-c3ccccc3Cl)n2)c1,,15.8 µM (active)
S=c1[nH]nc(CCc2ccccc2)n1Cc1ccccc1,-22.7%,
COc1cnc(-c2ccccn2)nc1Sc1c(Cl)cccc1Cl,-25%,
C=CCOc1c(Br)cc(CNc2ccc(NC(=O)C(C)C)c(OC)c2)cc1OC,-29.1%,
C[C@@H](CCCCC(=O)Nc1ccc(C(F)(F)F)cc1)NCCc1cnc[nH]1,,5.01 µM (active)
Cc1ccc(-n2cnc(=O)c3cccnc32)cc1,1.45%,
C[C@@]12C(=O)OC(=O)[C@]1(C)[C@H]1CC[C@@H]2O1,8.05% [at 25.6 µM],

Compound,"activity, negative = inhibition",AC50
N#Cc1cccc(-c2nc3cnc(Oc4cccc(Cl)c4)nc3n(C3CC3)c2=O)c1,-3.68%,
CCC/C=C(\CCC)C(NS(=O)(=O)c1ccc(C(F)(F)F)cc1)c1ccc(-c2ccccc2)cc1 (centres undefined),1.52%,
CN1c2ccccc2Oc2c(c(=O)n(C)c(=O)n2C)C1c1cccc([N+](=O)[O-])c1 (centres undefined),14.5%,
CCc1ccccc1NC(=O)c1ccc(F)c(S(=O)(=O)N2CCC(C(N)=O)CC2)c1,-13.2%,
Cn1c(=O)c(-c2ccc(Cl)cc2)nc2cnc(N3CCOCC3)nc21,0.0181%,
Cc1ccc(NC2=NC(c3ccccc3)n3c(nc(C)cc3=O)N2)c(C)c1 (centres undefined),-17.2%,
COCCCNC(=O)C1CCN(S(=O)(=O)N(CC(C)C)CC(C)C)CC1,8.44%,
COc1ccc(N2C(=O)CCC(C(=O)Nc3ccccn3)C2c2ccc(OC)c(OC)c2)cc1 (centres undefined),9.02%,
CC(=O)Nc1ccc(NC2=Nc3ccccc3N3C2=Nc2c(c(C)nn2-c2ccccc2)C3c2ccccc2)cc1 (centres undefined),-0.731%,
COc1nc(Cl)nc(Cl)c1Cl (tested in a mixture with another compound),10.4% [at 11.4 µM],
COC(=O)c1ccccc1NC(=O)c1ccc(Cn2cc(Cl)cn2)o1,-0.222%,
COc1ccc(-c2ccc(=O)n(CC(=O)Nc3nnc(C(C)C)s3)n2)cc1OC,4.75%,
COc1ccc(NC(=O)c2ccc(-c3ccc(-c4noc(C)n4)cc3C)cc2)cc1OCCN(C)C,,12.6 µM (active)
COc1ccc(CNC(=O)/C=C/c2ccc(OCCCF)cc2)cc1,-20.6%,
C/C(CCN1CCCc2nc(C)c(C)cc21)=N\OC[C@@H](C)[C@H](OCc1ccccc1)C(C)C,0.76% [at 11.4 µM],
Cc1cc(C)n(-c2nc(NC(C)C)nc(NC(C)C)n2)n1,1.57%,
CN(C)c1cc[n+](CC(=O)Nc2cc(C(F)(F)F)ccc2Cl)cc1,,0.126 µM (active)
CC(=O)N[C@@H](CC(=O)O)C(=O)O,-0.495% [at 25.6 µM],
CCN(CCCNC(=O)CC(C(=O)N1CCc2ccccc21)n1ccnc1)c1ccccc1 (centres undefined),,3.98 µM (active)
C=CC[C@@H]1C=C[C@@H](O/N=C\C[C@@H]2C=C[C@H](OC(C)=O)[C@H](COC(C)=O)O2)[C@@H](CO)O1,-12% [at 11.4 µM],
O=C1Nc2ccccc2C1=Nc1cccc2ncccc12,-4.91% [at 11.4 µM],
C/C(=N\NC(=O)c1cccc(C)c1)c1cccc(NC(=O)c2ccco2)c1,-0.781%,
N=c1ccn2c(n1)O[C@H]1[C@@H](OP(=O)(O)O)[C@H](CO)O[C@H]12,10.3% [at 11.4 µM],
COc1ccc(C(=O)NC(CO)c2nnc(SCc3ccc(Cl)c(Cl)c3)n2C)cc1 (centres undefined),-29.4%,
COc1ccccc1OCCn1cc(C(=O)c2ccco2)c2ccccc21,-27.9%,
CN(C)CC[C@H](c1ccc(Br)cc1)c1ccccn1,,15.8 µM (active) and 25.1 µM (active)
Cc1ccccc1C(=O)N1CCc2ccccc2C1,-16.4%,
